The supplement of paper PMC6555819

Each sequence was assayed on VDR:RXRa (NR concentration 270 nM, RXRa partner concentration 90 nM) (assay: PBM binding z-score (relative to random genomic background probes); higher = stronger binding; sequences stand for … in GC…GCGATTGACAGCGTAGAATGAAGG).
Protocol: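 Protein-binding microarray (Agilent 4x180K custom design, double-stranded 60-nt probes: 5' GC cap, 34-nt variable region, 24-nt constant primer region; full probe sequence given). Purified or IVT nuclear receptor:RXRα heterodimers (3:1 NR:RXRα, mostly 270:90 nM) or homodimers were incubated for 1 h in PBS with 2% milk and no ligand, then detected with Alexa488 antibodies. Fluorescence from o1-orientation probes (~5 replicates averaged) was converted to z-scores against 500 random hg19 background probes. Variable regions are seed direct-repeat (DR0–DR5) sites, all their single-nucleotide variants and half-site ablations.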
ATCTCTAGGTAAAGTTTAGTGAAAGATCGATAGA was tested, and the PBM binding z-score was 0.28. With CGTCCAAGGTCAGCAGGTCAGTGCAAGCGACGTG the PBM binding z-score was 3.93. CCTTACGGGGCACGAGGTTATAGCACGACGAGCG showed a PBM binding z-score of 0.986. Sequence TGTCAAAGTTCAAAGGTAACTTAAGTATCCACAC has a PBM binding z-score of 5.09. In the case of CCTAGCAGGCCAATCTGGGTCACTCAGGGCTTGA, the PBM binding z-score is reported as 0.721. TCTGCTAGGTCATTTGGTCAGCTAACGAGCTGCC gave a PBM binding z-score of 2.21. TCTTGTAGATCAAAGGTTACGAAAGCCGAAGCCT gave a PBM binding z-score of 1.6. TAGCCCAGGTCATTGGGCCAGTATAGTACGCATC gave a PBM binding z-score of 3.03. With TCATATAGGTAAAGGTAAAAGTCGAACGATATGA the PBM binding z-score was 0.657. GCTAGTTCGTCAGTAAAAGGTCACACACCGGTCG was tested, and the PBM binding z-score was 4.28. GCTAGTTGGTCAGTCAAAGGTCACACACCGGTCG was tested, and the PBM binding z-score was 4.3. Work on TGAATGAGGTTAGAGATCAGGGAACGTGGCGTCG yielded a PBM binding z-score of 0.296. Sequence CTCGAAAGGTAGTGCTCAGGTGAGTATACCAAAC has a PBM binding z-score of -0.361. CCTGCTACGTCAATGGTCAGCTAAAGCAGCTCGC showed a PBM binding z-score of -0.379. In the case of CCTCGGAGGACAGAAGGTCAGAGATGTCCGCTTT, the PBM binding z-score is reported as 1.28. With CGTCCAAGGTCAGCACGTCAGTGAAAGCGACGTG the PBM binding z-score was 2.46. CCTATTAGTTGCCCATAAGGGCAACCGAAGCTCG showed a PBM binding z-score of 0.653. In the case of CCTACTGGGCCAAGTTCATTGATCAGTCAAAGCA, the PBM binding z-score is reported as 2.89. With ATCTCAAGGTAAAGATAGTTCAGTGAATGCAAAT the PBM binding z-score was 1.37. CATACAAGGTCAGCTAGGCCAGAGTAGGGACGGC gave a PBM binding z-score of 3.81. Sequence CCGACTGTGGCAGAAAGGTTACCATACCATCCGG has a PBM binding z-score of 0.378. Sequence GCAGACCGGTGAAACGCAGGTAACTCAGGGTGGC has a PBM binding z-score of -0.857. TCTCGGAGGACACAAAAGGTCAGAGCTCGACATC gave a PBM binding z-score of 3.17. TATTGTAGATCAAGCAGGTTAAGAAAGCCTGAGT was tested, and the PBM binding z-score was 0.301. Sequence ATCTCTAGGTAAAGTTCAGTGCAAGATCGATAGA has a PBM binding z-score of 1.87. With CCTATTAGTTGACCAAAAGGGCAACCGAAGCTCG the PBM binding z-score was 0.901. Work on TCTATTAGTTGAATGGCAACCGACGAGTCCGTTT yielded a PBM binding z-score of 0.746. Sequence CAAACTAGGTCACAGAGCTCAAAGTCCGTGCGTA has a PBM binding z-score of 3.09. For ACGATTAGTTGAGACGAGGGCAACCGATAGGTTG, the PBM binding z-score was 0.249. With AATACAGGGTCATCGTAGGCCAGAGTTCGCACAG the PBM binding z-score was 5.79. ACCTCTAGGTAAAAGTTCAGTGAATCCCGAGGAT was tested, and the PBM binding z-score was 0.859. CAAACTGGGTCACAGAGGTCAAAGTCCGTGCGTA showed a PBM binding z-score of 7.58. Sequence TCTGCTAGGTCAGTTGGCCAGCTAACGAGCTGCC has a PBM binding z-score of -0.113. ACTATTAATTGACTTAGGGCAACCGATACGACGC showed a PBM binding z-score of 0.425. TATACAGGGTCAAAGGCCATAGTACGAATGTCGA showed a PBM binding z-score of 5.08. CAAACTAGGTCACCGAGGTCAAAGTCCGTGCGTA was tested, and the PBM binding z-score was 8.34. Sequence CGTCAAAGTTGAACTAAGGTAACGTAAAGCACGC has a PBM binding z-score of 1.43. TCTCGGAGGACACGAAAGCTCAGAGCTCGACATC showed a PBM binding z-score of -0.282. For TGAATGAGGTTACAGATCAGGGAACGTGGCGTCG, the PBM binding z-score was 0.932. For TCGTGTAGATCAAGCAGGTTAAGAAAGCCTGAGT, the PBM binding z-score was 0.56.
